The supplement of paper PMC10849652
Of roughly 8,800 targets only a part is listed; those with a hit were picked by preference. About 0.5% of all pairs of compound and target were hits.

compound: Cc1cn(-c2cc(NC(=O)c3ccc(C)c(Nc4nccc(-c5cccnc5)n4)c3)cc(C(F)(F)F)c2)cn1 [nilotinib]; experiment: log2 fold change, soluble protein after heating vs DMSO (PISA); higher = thermal stabilisation; K562 lysate, 10 uM; active = over 0.2 and 3.5 SD of the protein, either way, in both replicates (recomputed)
In short: (§1)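 Thermal stability, expressed as log-two fold change relative to solvent controls, is given from duplicates. Crude K562 extract in PBS pH 7.4 with 1 mM MgCl2, at 1 mg/mL protein, was treated with 10 μM compound for 30 min and heated in aliquots for 3 min across 48°C-58°C. After pooling, adjustment to 0.5% NP-40 at 4°C and centrifugation at 21,000xg for 90 min, supernatant protein was measured by TMTpro 16plex LC-MS/MS with channel sums equalised.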

UniProt Q7Z4H7, sequence (Q7Z4H7 whole entry, looked up): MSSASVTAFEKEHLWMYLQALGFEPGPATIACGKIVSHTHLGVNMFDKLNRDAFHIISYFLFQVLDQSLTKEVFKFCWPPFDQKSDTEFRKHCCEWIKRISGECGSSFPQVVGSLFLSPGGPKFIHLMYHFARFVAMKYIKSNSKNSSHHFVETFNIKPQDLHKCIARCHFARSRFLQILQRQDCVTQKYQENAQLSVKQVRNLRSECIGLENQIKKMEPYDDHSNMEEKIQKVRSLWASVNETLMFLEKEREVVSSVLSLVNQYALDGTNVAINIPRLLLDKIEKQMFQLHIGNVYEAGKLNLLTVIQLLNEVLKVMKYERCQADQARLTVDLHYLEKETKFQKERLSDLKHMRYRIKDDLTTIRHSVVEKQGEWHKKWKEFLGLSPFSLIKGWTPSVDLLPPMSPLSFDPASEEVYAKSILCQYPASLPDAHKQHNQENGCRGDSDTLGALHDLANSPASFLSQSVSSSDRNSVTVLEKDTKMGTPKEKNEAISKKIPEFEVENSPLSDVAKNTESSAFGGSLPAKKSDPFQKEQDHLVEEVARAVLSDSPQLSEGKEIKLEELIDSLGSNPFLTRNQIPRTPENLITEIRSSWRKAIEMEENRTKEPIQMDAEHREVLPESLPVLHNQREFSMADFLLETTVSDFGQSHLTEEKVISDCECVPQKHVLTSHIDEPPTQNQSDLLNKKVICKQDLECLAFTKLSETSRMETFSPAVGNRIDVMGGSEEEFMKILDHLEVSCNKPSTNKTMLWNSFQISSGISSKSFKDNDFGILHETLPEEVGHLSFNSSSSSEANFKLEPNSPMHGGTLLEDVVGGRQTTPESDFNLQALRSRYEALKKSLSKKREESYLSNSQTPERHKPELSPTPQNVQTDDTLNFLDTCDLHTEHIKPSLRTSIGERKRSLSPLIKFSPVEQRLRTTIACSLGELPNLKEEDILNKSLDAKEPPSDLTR
UniProt Q16891, sequence (Q16891 whole entry, looked up): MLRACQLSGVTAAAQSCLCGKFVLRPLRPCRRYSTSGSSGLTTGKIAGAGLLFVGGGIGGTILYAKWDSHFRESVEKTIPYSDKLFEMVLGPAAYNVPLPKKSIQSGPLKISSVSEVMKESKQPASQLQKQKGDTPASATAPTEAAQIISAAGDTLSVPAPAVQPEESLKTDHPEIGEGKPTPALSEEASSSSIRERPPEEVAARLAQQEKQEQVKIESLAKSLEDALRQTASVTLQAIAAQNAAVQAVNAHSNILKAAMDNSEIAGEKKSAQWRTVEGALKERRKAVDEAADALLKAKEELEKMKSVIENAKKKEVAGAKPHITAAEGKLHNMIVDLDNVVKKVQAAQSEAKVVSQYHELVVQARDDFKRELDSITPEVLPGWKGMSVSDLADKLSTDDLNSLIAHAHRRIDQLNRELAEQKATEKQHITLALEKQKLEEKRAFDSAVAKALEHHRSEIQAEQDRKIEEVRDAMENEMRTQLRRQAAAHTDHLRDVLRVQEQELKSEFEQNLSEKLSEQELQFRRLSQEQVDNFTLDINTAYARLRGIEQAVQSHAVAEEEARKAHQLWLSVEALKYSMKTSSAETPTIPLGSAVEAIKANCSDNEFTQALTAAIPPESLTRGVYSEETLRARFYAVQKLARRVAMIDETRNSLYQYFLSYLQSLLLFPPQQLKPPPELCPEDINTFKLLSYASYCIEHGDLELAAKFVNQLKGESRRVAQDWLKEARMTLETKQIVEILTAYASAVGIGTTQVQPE
UniProt Q96AB3, sequence (Q96AB3 whole entry, looked up): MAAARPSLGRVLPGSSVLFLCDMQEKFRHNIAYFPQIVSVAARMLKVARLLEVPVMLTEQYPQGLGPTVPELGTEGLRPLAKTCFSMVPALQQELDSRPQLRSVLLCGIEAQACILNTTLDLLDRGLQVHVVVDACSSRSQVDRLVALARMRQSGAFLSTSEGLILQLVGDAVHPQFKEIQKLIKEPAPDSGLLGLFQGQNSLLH
UniProt Q27J81, sequence (Q27J81 whole entry, looked up): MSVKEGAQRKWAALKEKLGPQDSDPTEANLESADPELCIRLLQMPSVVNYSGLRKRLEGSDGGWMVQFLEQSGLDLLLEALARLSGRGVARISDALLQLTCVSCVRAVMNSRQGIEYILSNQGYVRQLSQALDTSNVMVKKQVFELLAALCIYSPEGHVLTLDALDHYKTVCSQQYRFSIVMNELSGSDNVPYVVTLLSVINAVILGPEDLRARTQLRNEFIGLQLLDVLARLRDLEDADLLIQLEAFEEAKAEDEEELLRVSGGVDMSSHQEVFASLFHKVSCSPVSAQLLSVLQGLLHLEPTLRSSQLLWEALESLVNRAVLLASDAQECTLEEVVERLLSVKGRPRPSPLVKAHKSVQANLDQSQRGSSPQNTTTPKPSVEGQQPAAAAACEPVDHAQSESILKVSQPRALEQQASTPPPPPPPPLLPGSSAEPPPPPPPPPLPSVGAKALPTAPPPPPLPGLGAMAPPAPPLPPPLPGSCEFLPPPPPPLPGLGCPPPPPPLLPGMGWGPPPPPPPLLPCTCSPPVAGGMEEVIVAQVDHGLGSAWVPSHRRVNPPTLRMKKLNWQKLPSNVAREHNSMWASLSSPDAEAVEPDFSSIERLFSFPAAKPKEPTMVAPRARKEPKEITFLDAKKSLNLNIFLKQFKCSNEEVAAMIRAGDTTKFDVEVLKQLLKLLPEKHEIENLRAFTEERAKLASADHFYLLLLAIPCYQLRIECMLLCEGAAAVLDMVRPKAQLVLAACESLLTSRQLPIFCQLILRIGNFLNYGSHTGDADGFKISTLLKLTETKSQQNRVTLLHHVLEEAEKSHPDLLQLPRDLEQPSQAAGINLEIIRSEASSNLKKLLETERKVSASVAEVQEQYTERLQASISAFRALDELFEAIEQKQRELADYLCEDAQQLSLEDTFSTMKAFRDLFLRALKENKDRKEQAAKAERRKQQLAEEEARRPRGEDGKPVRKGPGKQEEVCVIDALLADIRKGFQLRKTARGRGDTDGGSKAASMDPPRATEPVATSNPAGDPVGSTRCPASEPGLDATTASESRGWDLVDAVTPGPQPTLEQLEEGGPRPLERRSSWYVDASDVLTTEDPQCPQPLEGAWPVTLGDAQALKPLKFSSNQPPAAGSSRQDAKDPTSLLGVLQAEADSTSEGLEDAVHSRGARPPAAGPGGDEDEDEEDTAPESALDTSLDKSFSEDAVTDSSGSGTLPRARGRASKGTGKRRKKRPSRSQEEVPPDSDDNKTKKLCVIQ
UniProt Q5T447, sequence (Q5T447 whole entry, looked up): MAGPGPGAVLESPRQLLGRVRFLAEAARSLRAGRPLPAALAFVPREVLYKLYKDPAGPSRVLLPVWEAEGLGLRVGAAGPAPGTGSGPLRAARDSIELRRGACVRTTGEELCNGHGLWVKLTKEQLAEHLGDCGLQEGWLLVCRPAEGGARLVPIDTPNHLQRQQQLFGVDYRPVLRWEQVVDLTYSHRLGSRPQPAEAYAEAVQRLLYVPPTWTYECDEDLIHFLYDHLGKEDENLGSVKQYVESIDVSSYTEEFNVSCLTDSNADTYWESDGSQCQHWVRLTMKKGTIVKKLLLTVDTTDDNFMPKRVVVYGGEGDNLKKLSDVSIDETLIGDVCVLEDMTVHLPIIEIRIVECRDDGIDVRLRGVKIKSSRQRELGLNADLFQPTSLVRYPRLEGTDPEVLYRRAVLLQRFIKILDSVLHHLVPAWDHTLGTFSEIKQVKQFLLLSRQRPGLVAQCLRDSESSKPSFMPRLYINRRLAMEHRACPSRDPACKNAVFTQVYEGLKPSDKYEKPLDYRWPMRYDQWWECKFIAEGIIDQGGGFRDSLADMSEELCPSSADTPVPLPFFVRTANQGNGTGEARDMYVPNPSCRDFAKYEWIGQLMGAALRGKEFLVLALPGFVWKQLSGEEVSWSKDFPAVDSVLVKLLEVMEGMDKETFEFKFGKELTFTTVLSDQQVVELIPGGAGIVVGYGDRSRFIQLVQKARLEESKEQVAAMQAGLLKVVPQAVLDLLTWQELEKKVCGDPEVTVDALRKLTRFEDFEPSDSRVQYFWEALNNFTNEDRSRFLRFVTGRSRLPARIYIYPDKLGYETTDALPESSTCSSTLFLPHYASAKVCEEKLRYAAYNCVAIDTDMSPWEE
UniProt P52655, sequence (P52655 whole entry, looked up): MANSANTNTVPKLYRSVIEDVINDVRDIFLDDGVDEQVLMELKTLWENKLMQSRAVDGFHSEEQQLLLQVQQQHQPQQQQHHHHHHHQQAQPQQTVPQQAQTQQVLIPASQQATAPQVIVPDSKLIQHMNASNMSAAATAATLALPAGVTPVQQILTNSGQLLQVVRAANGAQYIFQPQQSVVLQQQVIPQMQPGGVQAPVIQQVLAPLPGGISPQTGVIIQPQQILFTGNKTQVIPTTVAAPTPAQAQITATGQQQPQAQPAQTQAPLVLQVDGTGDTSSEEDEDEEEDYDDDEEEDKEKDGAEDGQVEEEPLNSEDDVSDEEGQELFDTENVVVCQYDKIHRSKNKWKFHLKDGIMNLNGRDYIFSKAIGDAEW
UniProt O00425, sequence (O00425 whole entry, looked up): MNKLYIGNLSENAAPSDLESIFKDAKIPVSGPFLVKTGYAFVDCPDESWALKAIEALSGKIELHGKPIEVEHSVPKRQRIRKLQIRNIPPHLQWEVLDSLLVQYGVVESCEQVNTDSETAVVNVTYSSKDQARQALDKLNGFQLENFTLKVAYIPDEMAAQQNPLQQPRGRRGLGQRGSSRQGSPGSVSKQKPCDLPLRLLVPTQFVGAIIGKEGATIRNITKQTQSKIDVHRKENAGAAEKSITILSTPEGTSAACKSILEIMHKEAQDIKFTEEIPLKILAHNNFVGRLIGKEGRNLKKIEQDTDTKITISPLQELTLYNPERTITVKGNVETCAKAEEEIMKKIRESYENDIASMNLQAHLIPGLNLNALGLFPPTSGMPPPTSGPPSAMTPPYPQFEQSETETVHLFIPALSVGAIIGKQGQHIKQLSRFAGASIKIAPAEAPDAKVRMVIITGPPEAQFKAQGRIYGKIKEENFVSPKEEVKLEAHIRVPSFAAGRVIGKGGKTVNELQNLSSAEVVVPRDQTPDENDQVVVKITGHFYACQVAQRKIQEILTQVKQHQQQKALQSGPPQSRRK

log2 fold change, inactive:
GTPBP2 (UniProt Q9BX10) 0.016
GMDS (UniProt O60547) -0.023
HSPA8 (UniProt E9PK54) 0.023
ILK (UniProt Q13418) 0.01
HNRNPUL2 (UniProt Q1KMD3) -0.037
KDM1A (UniProt O60341) -0.009
INF2 (UniProt Q27J81) -0.08
ITPKA (UniProt P23677) -0.005
INTS3 (UniProt Q68E01) -0.007
KBTBD4 isoform 2 (UniProt Q9NVX7) 0.063
HNRNPL (UniProt P14866) -0.011
HK1 isoform 2 (UniProt P19367) 0.011
HAUS8 (UniProt Q9BT25) 0.025
IMMT (UniProt Q16891) -0.009
HIST2H2AA3 (UniProt Q6FI13) 0.135
HAUS6 (UniProt Q7Z4H7) -0.022
ISY1 isoform 1 (UniProt Q9ULR0) 0.012
HLCS (UniProt P50747) -0.005
HSD17B12 (UniProt Q53GQ0) -0.024
HAUS7 isoform 2 (UniProt Q99871) 0.021
GTF2A1 (UniProt P52655) 0.024
IL18R1 (UniProt Q13478) 0.02
IRAK4 (UniProt Q9NWZ3) -0.115
GLUD2 (UniProt P49448) 0.053
HAUS4 (UniProt Q9H6D7) 0.03
HNRNPD isoform 2 (UniProt Q14103) -0.047
HECTD3 (UniProt Q5T447) -0.004
GTF2H1 (UniProt P32780) 0.009
KARS1 (UniProt Q15046) -0.017
HMGCS1 (UniProt Q01581) 0.003
HNRNPAB isoform 3 (UniProt Q99729) -0.012
ISOC2 (UniProt Q96AB3) 0.012
IGF2BP3 (UniProt O00425) -0.046
KBTBD2 (UniProt Q8IY47) 0.014
H2AFY (UniProt O75367) 0.013
KCT2 (UniProt Q8NC54) -0.034

compound: Cc1nc(Nc2n[nH]c3c2CN(C(=O)N[C@H](CN(C)C)c2ccccc2)C3(C)C)c2sccc2n1; experiment: as above
In short: as §1

log2 fold change, inactive:
GTPBP2 (UniProt Q9BX10) -0.009
GMDS (UniProt O60547) 0.05
HSPA8 (UniProt E9PK54) -0.053
ILK (UniProt Q13418) -0.066
HNRNPUL2 (UniProt Q1KMD3) 0.02
KDM1A (UniProt O60341) 0.007
INF2 (UniProt Q27J81) 0.055
ITPKA (UniProt P23677) 0.045
INTS3 (UniProt Q68E01) 0.007
KBTBD4 isoform 2 (UniProt Q9NVX7) -0.019
HNRNPL (UniProt P14866) -0.015
HK1 isoform 2 (UniProt P19367) 0
HAUS8 (UniProt Q9BT25) 0.026
IMMT (UniProt Q16891) 0.016
HIST2H2AA3 (UniProt Q6FI13) -0.098
HAUS6 (UniProt Q7Z4H7) -0.008
ISY1 isoform 1 (UniProt Q9ULR0) 0.026
HLCS (UniProt P50747) -0.005
HSD17B12 (UniProt Q53GQ0) -0.04
HAUS7 isoform 2 (UniProt Q99871) 0.007
GTF2A1 (UniProt P52655) -0.047
IL18R1 (UniProt Q13478) 0.136
IRAK4 (UniProt Q9NWZ3) 0.065
GLUD2 (UniProt P49448) -0.067
HAUS4 (UniProt Q9H6D7) -0.05
HNRNPD isoform 2 (UniProt Q14103) 0
HECTD3 (UniProt Q5T447) 0.041
GTF2H1 (UniProt P32780) 0.013
KARS1 (UniProt Q15046) -0.01
HMGCS1 (UniProt Q01581) -0.015
HNRNPAB isoform 3 (UniProt Q99729) 0.026
ISOC2 (UniProt Q96AB3) 0.022
IGF2BP3 (UniProt O00425) 0.008
KBTBD2 (UniProt Q8IY47) -0.005
H2AFY (UniProt O75367) 0.003
KCT2 (UniProt Q8NC54) 0.008
